Assay outcomes as filed in PubChem.
BAZ2B inh – BAZ2B (human) inhibition. Q9UIF8. AlphaScreen BAZ2B-H3K14Ac peptide displacement. Potency, µM (top dose mostly 114 µM), for inactives: at the highest dose activity change, negative = inhibition, hits mostly inhibitors. 360,000 tested, 4.4% active. AID 504333; also: % is scaled to controls: 0 for no effect and ±100 for the full control effect; nearly all actives have a fitted effect of over 60% in size
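In this displacement format the biotinylated H3(5-23) peptide acetylated at Lys14 serves as ligand at 50 nM, with BAZ2B at 50 nM in PBS pH 7.4 containing 0.01% Tween-20. Donor and acceptor beads are 10 ug/mL final.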
HP1b chromo inh – blocks HP1-beta chromodomain binding to methylated histone tails; P83916; AlphaScreen HP1-beta / biotin-H3K9me3 peptide binding; Potency, µM (doses to about 114 µM), without a hit: at the top dose activity change, negative = inhibition, actives largely listed as inhibitors; 390,000 tested, 0.56% active; also: nearly all actives have a fitted effect of over 70% in size
Target sequence (P83916 whole entry, looked up): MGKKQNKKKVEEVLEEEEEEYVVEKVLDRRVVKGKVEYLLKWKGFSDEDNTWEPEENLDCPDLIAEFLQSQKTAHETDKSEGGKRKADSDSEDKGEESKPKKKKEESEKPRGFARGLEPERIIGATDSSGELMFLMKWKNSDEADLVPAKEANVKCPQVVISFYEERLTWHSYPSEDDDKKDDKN
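AlphaScreen: HP1-beta (50 nM) preformed 30 min with biotin-H3(1-18)K9me3 peptide (50 nM) in PBS pH 7.4, 0.01% Tween-20. Compound added for 30 min at RT, then streptavidin donor/nickel chelate acceptor beads (10 ug/mL) for 30 min.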
Sfp inh – blocks B. subtilis Sfp PPTase activity; 310,000 tested, 3.5% active; Biochemical Sfp PPTase activity, qHTS; Potency, µM, for inactives: largest response in the series, negative = inhibition, usual class: inhibitors; Q9F4F7;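 also: the enzyme is Sfp with the accession as filed and its product quenches rhodamine fluorescence; 0% = enzyme reaction without inhibitor and -100% = no enzyme wells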
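Fluorescence-quenching assay with 15 nM Sfp, 5 uM rhodamine-CoA and 12.5 uM BHQ-2-labelled ybbR peptide in pH 7.6 Hepes/MgCl2 buffer. Enzyme was pre-incubated with compound for 15 min at room temperature. Rate was taken from the 30-min fluorescence change (525/598 nm).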
JMJD2A Tudor inh – inhibitors of human JMJD2A Tudor domain | O75164 | AlphaScreen JMJD2A-Tudor / H3K4me3 peptide binding | Potency, µM (titrated, usually from 114 µM), inactives show top-dose activity change, negative = inhibition, most hits filed as inhibitors | 390,000 tested, 4.4% active | AID 504339; also: % is scaled to controls: 0 for no effect and ±100 for the full control effect; nearly all actives have a fitted effect of over 50% in size
G9a inh – inhibitors of human histone lysine methyltransferase G9a; Potency, µM (highest dose often 102 µM), without a hit: at the top dose activity, negative = inhibition, hits mostly inhibitors; Q96KQ7; 350,000 tested, 8.8% active; G9a H3K9 monomethylation, AlphaScreen, 2 h; also: % is scaled to controls: 0 for no effect and ±100 for the full control effect; nearly all actives have a fitted effect of over 75% in size
Target sequence (Q96KQ7 913-1193 limits assumed): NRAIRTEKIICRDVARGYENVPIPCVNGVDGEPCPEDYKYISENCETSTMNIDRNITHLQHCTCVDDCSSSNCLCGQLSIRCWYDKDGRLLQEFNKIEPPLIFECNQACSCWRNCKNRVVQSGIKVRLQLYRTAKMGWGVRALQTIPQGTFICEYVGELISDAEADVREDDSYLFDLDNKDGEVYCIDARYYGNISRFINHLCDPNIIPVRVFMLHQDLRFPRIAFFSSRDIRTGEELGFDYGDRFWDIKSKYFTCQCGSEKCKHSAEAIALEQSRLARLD
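AlphaScreen read-out: biotin-H3K9 peptide (500 nM) methylation by 20 nM enzyme with 20 uM SAM, 2 h at room temperature after 15 min compound preincubation; anti-monomethyl H3K9 antibody plus donor/acceptor beads, 10 min dark.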
Active calls of the source: *; ? = inconclusive; · = no result given; ! = not confirmed by another sample; [ ] = dose if it differs, or a comment. This is a sample that favours compounds with a hit; in the whole collection about 12% have one here. Calls follow the shape of the dose curve; as a rule, active = well fitted curve in the direction sought with a large enough effect; inconclusive = small, poorly fitted or top-dose-only effect, or another doubt; inactive = no such curve, though single readings can be large; an effect the other way counts as inactive or inconclusive. Potency is read from the fitted curve at half-maximal effect.

SMILES | BAZ2B inh | HP1b chromo inh | Sfp inh | JMJD2A Tudor inh | G9a inh
Cc1cc2oc(=O)cc(CSc3nnc(C)n3N)c2cc1C(C)C | -2% | 18% | 8% | -2% | -40%
Cc1ccc(-c2onc3ccc(C(=O)O)cc23)cc1 | -20% | 28% | -8% | -21% | 40µM*
Clc1nc2c(ccc3ccccc32)[nH]1 | -3% | 26% | 9% | -14% | 4%
COc1ccc(C(=O)Nc2ccc(-c3nnn(CC(=O)N4CCN(C(=O)c5ccco5)CC4)n3)cc2)cc1 | 79µM* | 16% | 20% | -21% | 50µM*
COc1cccc(-c2nc(SCC(=O)Nc3ccc4c(c3)OCO4)c(-c3ccccc3)[nH]2)c1 | ? | ? | · | ? | 8.9µM*
O=S(=O)(c1ccccc1)c1nc(-c2ccc(F)cc2)oc1N1CCCCCC1 | ? | -12% | · | -22% | 13µM*
N#CCC(=O)N1CC2(CC(c3cccc(NC(=O)COc4ccc(Cl)cc4)c3)=NO2)C[C@@H]1C(N)=O (some centres undefined) | -10% | 23% | 6% | -9% | -1%[59 µM]
CCOc1ccc(C(=O)N2CCCN(C(=O)c3ccc(OCC)cc3)CC2)cc1 | 5% | 10% | -6% | -21% | 32µM*
Cc1ccc(NS(=O)(=O)c2ccc3c(c2)N(C)CCO3)cc1 | ? | -3% | 18% | -36% | -4%[0.0925 µM]
CC(C)c1ccc(NC(=O)c2sccc2-n2cccc2)cc1 | 2% | 54% | -13% | 21% | -7%
CCOC(=O)c1ccc(-c2n[nH]c(=O)c3ccccc23)cc1 | 7% | 28% | 9% | -12% | 4%[59 µM]
CC(Oc1ccccc1)C(=O)Nc1nnc(S(=O)(=O)N2CCCCCC2)s1 (centres undefined) | 1.8µM*! | 47% | 33% | 8.9µM*! | 2.8µM*!
CCOC(=O)c1c(-c2ccc(C)cc2)csc1NC(=O)c1cc2ccccc2oc1=O | 40µM* | 15% | ? | -5% | 3%[0.501 µM]
COc1ccc(NC(=O)CSc2nc3nc(C)cc(C)c3c(=O)[nH]2)cc1 | -9% | 8%[57 µM] | -5% | -21% | -1%[0.501 µM]
N#C/C(=C\c1ccc(N2CCOCC2)o1)C(=O)NC1CCCCC1 | -39% | 33% | 45µM* | -8% | ·
Cc1ccc(NC(=O)CNc2cc(S(=O)(=O)N3CCOCC3)ccc2NCC2CCCO2)cc1F (centres undefined) | ? | -18% | 13% | ? | 45µM*
O=C(Nc1nnc(SCC(=O)N2CCCC2)s1)C1CC(=O)N(c2ccccc2)C1 (centres undefined) | -16% | 52% | -7% | -4% | ?
COc1ccc(NC(=O)C2CSC3c4ccccc4C(=O)N23)cc1 (centres undefined) | ? | 13% | -18% | -19% | 28µM*
CCCn1c(=S)[nH]c2cc(C(=O)N3CCN(C(=O)OCC)CC3)ccc2c1=O | -18% | 54% | -17% | -2% | 9%
CN(C)c1nc(N/N=C/c2c[nH]c3ccccc23)nc(N2CCOCC2)n1 | -34% | 9% | 8% | -20% | -44%
COc1ccc(-c2nc(CN3CCC(C(=O)N4CCOCC4)CC3)c(C)o2)c(OC)c1 | -6% | 27% | 1% | -17% | ·
CCCCNC(=S)NCCN1CCCCC1 | 4% | ? | 56µM* | 1.6µM* | 2µM*
CC(C)=C1C2C=CC1C1C(=O)N(c3ccc4c(c3)OCO4)C(=O)C21 (centres undefined) | -5% | 55% | ? | -14% | 10µM*
CCOC(=O)C(N)CSC1CC(=O)N(c2ccc(OC)cc2)C1=O (centres undefined) | -17% | 27% | -3% | -18% | 45µM*
COc1cc(SC)ccc1C(=O)N(CC(=O)Nc1ccccc1Br)Cc1ccco1 | -35% | 3% | · | -27% | 40µM*
SMILES | BAZ2B inh | HP1b chromo inh | Sfp inh | JMJD2A Tudor inh | G9a inh
COCC1=C2c3ccccc3[C@H](C[N+](=O)[O-])C(C(=O)OC)(C(=O)OC)C[C@@H]2n2c(=O)n(-c3ccccc3)c(=O)n2C1 | · | · | 1% | · | ·
NS(=O)(=O)c1cnccc1Nc1ccc(Cl)c(Cl)c1 | -38% | 19% | 11% | -16% | ?
COc1cc(C(=O)OCC(=O)N(C)C)cc(NC(=O)c2ccco2)c1OC | ? | 15% | 13% | 5% | 8%[12.7 µM]
Nc1ccc2nc[nH]c2c1 | -35% | 6% | -20% | ? | 50µM*
CC(C)CN(CCNC(=O)c1cc(-c2cccs2)nc2ccccc12)CC(C)C | 6% | 20% | · | -5% | 11%[59 µM]
CN(C)[C@H]1C(=O)C(C(=O)NCN2CCCC2)=C(O)[C@]2(O)C(=O)C3=C(O)c4c(O)cccc4[C@](C)(O)[C@H]3C[C@H]12 | · | · | ? | · | 1.6µM*
CN1/C(=C/C(=O)COC(=O)CN2C(=O)C3CC=CCC3C2=O)C(C)(C)c2ccccc21 (centres undefined) | · | -3% | · | -21% | ·
Cc1cccc(S(=O)(=O)Nc2nc3ccccc3nc2NCc2ccc3c(c2)OCO3)c1 | -3% | 27% | 0% | -6% | 2%[59 µM]
